# PubChem BioAssay (NCATS)
# Results filed as inconclusive are left out. Entries that show only a call come without a potency. Activity calls are given as the source filed them. Calls come from the whole dose curve.
# Test: Primary qHTS for Huh7 cytotoxicity: counterscreen for inhibitors of MERS-S pseudotyped particle cell entry (AID 1479147)
# Details: cell viability read-out; series mostly up to 57.1 µM
row,Compound,Potency
1,COc1cc2c(c(OC)c1OC)-c1ccc(OC)c(=O)cc1[C@@H](NC(C)=O)CC2,inactive
2,COc1cc(C(=O)NCc2ccc(OCCN(C)C)cc2)cc(OC)c1OC,inactive
3,CCn1cc(C(=O)O)c(=O)c2ccc(C)nc21,inactive
4,CC(=O)Oc1cc2c(s1)CCN(C(C(=O)C1CC1)c1ccccc1F)C2 (stereo unspecified),inactive
5,COC(=O)[C@@H]1CC2=CC(=O)CC[C@]2(C)[C@@]23O[C@@H]2C[C@@]2(C)[C@@H](CC[C@@]24CCC(=O)O4)[C@H]13,inactive
6,CO/N=C1\CN(c2nc3c(cc2F)c(=O)c(C(=O)O)cn3C2CC2)CC1CN (stereo unspecified),inactive
7,OC(Cn1cncn1)(Cn1cncn1)c1ccc(F)cc1F,inactive
8,CC(=O)Nc1nnc(S(N)(=O)=O)s1,inactive
9,CCN1CCN(C(=O)N[C@@H](C(=O)N[C@@H]2C(=O)N3C(C(=O)O)=C(CSc4nnnn4C)CS[C@H]23)c2ccc(O)cc2)C(=O)C1=O,inactive
10,CC(C)NCC(O)COc1ccc(CCOCC2CC2)cc1 (stereo unspecified),inactive
11,CCOC(=O)Nc1ccc2c(c1)N(C(=O)CCN1CCOCC1)c1ccccc1S2,inactive
12,O=C1C(=O)c2ccccc2C(O)=C1C1CCC(c2ccc(Cl)cc2)CC1 (stereo unspecified),inactive
13,CC1(C)NC(=O)N(c2ccc([N+](=O)[O-])c(C(F)(F)F)c2)C1=O,inactive
14,CC[C@@]1(O)C(=O)OCc2c1cc1n(c2=O)Cc2cc3c(CN(C)C)c(O)ccc3nc2-1,inactive
15,CC(COc1ccccc1)N(CCCl)Cc1ccccc1 (stereo unspecified),inactive
16,C[N+]1(C)CCC(OC(=O)C(O)(c2ccccc2)C2CCCC2)C1 (stereo unspecified),inactive
